The text below walks through data of PubChem BioAssay AID1508600 (Functional Genomics Laboratory (NCATS/FGL), 2020).

Screen size: about 53,000 sequences; about 3,700 (7%) were called active.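 How the source made its calls: active means gene knockdowns whose robust z-score for IL-1 alpha signal is at least 2 or at most -2, so actives lie on both sides; inactive means the rest.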 Many of the other results were omitted from the sample, so actives are more common in it than they were.

A short description of this test: Components of the Cytosolic LPS Sensing Pathway: Gene Identification via Genome-wide siRNA Screen.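 Further: robust z of the log signal after scaling to non-targeting control siRNA wells of the plate.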 The note with it: RAW264.7 macrophages, IL-1a HTRF, actives lie on both sides, screened at 100 nM (by protocol), cells primed 5 h with Pam3CSK4 first. An outline of the steps:
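Three distinct siRNAs per gene were tested singly at 100 nM in RAW264.7 macrophages. Following Pam3CSK4 priming and 24 hour LipidA transfection, IL-1a secretion was read by HTRF.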
(In general: Time-resolved FRET reads energy transfer from a long-lived donor to a nearby acceptor.)
Take GGUAAGAAGACAAACACUCTT against Ly6g6d: the z-score is 0.237 (inactive).

In the case of GGUAGAGCAUCAGUAUCUATT against Tex16, the z-score was -0.47 (inactive).

Consider GCCACUAUCUGGAUAAGGATT against Ftl1, for which the z-score was -3.54 (active).

Take GCAAGGAAGGAUAUUACACTT against Mmp24: the z-score is 1.34 (inactive).

On to CCCUCAUGUUUAGCGAGCATT against Kcnj3, for which the z-score is 0.644 (inactive).

For the sequence GGAGAGAUCAUACACUUUGTT against BC048679, the z-score was 0.43 (inactive).

For the sequence GGCAUUGUAACCCUUGUAATT against Zscan26, the z-score is -0.684 (inactive).

With CCCUAUACAGCGUACCCAATT against Eya2, the z-score is -0.754 (inactive).

Regarding GCUGUUUGACUACAUAAUCTT against Melk, the z-score was 0.275 (inactive).

Take GGAUGAAAUGAACCUAGAGTT against Sh3pxd2b: the z-score was -2.16 (active).

Take GGGAGGUUACUAUGGAGACTT against Mia: the z-score was 1.68 (inactive).

As for CCCAAACUGAAUUAAGCAGTT against Spata7, the z-score is -0.515 (inactive).

As to “GGUACAGUUACGGUCAAAUTT against Zfp952”, the z-score is 0.739 (inactive).

On to GGGCAUUUCUUCAGCUAAUTT against Tfec, for which the z-score was -1.04 (inactive).

In the case of CCCUCUCUGGGACUACAUATT against Zfp395, the z-score is 0.00687 (inactive).

In the case of GGAAAAUGAGAUCAUGCCCTT against Sdf4, the z-score is -0.488 (inactive).

On to CCCACCACUAUUUAUAUGATT against Dlg2, for which the z-score is -0.17 (inactive).

Regarding GCCAGUCCUUCAAGUGUAUTT against Jak2, the z-score is 4.16 (active).

GGACAAUGUUGAAUCCUGUTT against Rrp15: the z-score was -0.155 (inactive).

As to GGGUGUUUGGUUGUGAUCUTT against Arhgap33, the z-score is -2.07 (active).

On to GGCUGUUUUUGCCGGUAUCTT against Teddm3, for which the z-score was 1.58 (inactive).

With GCUGUUUCCCAGAGAAGAATT against Defb2, the z-score was -0.814 (inactive).

Take CCAUCUACAAACUUUGGCCTT against Sacs: the z-score was 0.669 (inactive).

With GGGAAGCAGAAAUGAGAAATT against Pdcd5, the z-score was 0.135 (inactive).

As to CCAGUUGAGUCACUUACUGTT against Borcs7, the z-score is 0.667 (inactive).

On to CCUUGUUACUAUACUACACTT against Ppp1r2, for which the z-score was 2.59 (active).

On to GCAGGUCUUACCAGAUCGATT against Thap3, for which the z-score was -0.765 (inactive).

For GGUUCUGAAGAUGGAGGUUTT against Ttbk2, the z-score is 1.22 (inactive).

GCCUAAAAACUCUAAAUCUTT against Mmut: the z-score was -0.0189 (inactive).

Consider CGCUAUGGUUUCUCAGCUUTT against Myh4, for which the z-score was -0.02 (inactive).

Turning to GGUGUGUUUGCUAUUUCCATT against Olfr259, the z-score was 0.4 (inactive).

As for GGAAAUAGUUGGUUUUGAATT against Slfn1, the z-score is -1.95 (inactive).

With GGAGAAAUUCGACUGAAAATT against Pcdhb13, the z-score was 3.47 (active).

For the sequence GCAAAACACACUGAUGGUGTT against Stx16, the z-score was 0.835 (inactive).

For GGUUCGAGUUUCAUACUAUTT against Padi4, the z-score is 2.56 (active).

As to GGACCAUCACUUCCAGCUATT against Rab1b, the z-score was -0.726 (inactive).

Consider GGUAUAGCAAUUUCUACAATT against Chrna2, for which the z-score was -0.174 (inactive).

Turning to GGAACCACACCAUGUGAAATT against Prdm5, the z-score was 0.828 (inactive).

As to CCAACUGUUGGUGAUGAUGTT against Cpsf6, the z-score was -2.05 (active).

Take GGAAUCCUCUGAAUAACCUTT against Vmn1r172: the z-score is -1.14 (inactive).

As for GCUGGAACUUAGUGUUCAGTT against Kat6b, the z-score is 1.45 (inactive).

As for GGGAAGUCUACAUAAAUCCTT against Gpr176, the z-score was -0.544 (inactive).

As for GGUUGAAGGCCAAUUCAAATT against Lrrc10, the z-score was 2.94 (active).

With CCCUUGAACAUUCUACUCUTT against 1700012A03Rik, the z-score was -0.955 (inactive).

On to CCAGUGACAUUCAAUACCUTT against Lrif1, for which the z-score is -1.52 (inactive).

In the case of GGACAUUGUUGUCCAAACUTT against Sptb, the z-score was -2.24 (active).

With GGAAUAAAGUGUUGUGUCATT against Wfdc15b, the z-score was -0.118 (inactive).

With GGCCAUUUGUUAGGACCUGTT against Prmt6, the z-score is 0.205 (inactive).

As to GCCUUUCUUCAGUGUUCACTT against Gm128, the z-score was 0.498 (inactive).

GGUUGUGCACAGCAGUGUUTT against Crct1: the z-score is -0.716 (inactive).

On to GGGAGACCCAAUGUCAUCATT against Dtx3, for which the z-score was -1.25 (inactive).

Turning to ACUCCUAUGAGCUAGCUGUTT against Krt42, the z-score was 0.919 (inactive).

Regarding GGAGGUGGAACAAAUAUUUTT against Emc6, the z-score is 0.361 (inactive).

Turning to GGAAGACCUUGAAUUCCAGTT against Tspan31, the z-score is 2.87 (active).

Consider GGUGGAUGUUCGCAUGAUUTT against Ip6k1, for which the z-score is -1.2 (inactive).

Regarding CCAGUGGUCAUUCUUGUCUTT against Olfr1076, the z-score is 0.314 (inactive).

With GGAAUGCAGCCAUCCUAUCTT against Mia, the z-score was 0.0985 (inactive).

With GGCUGAUGCAGACAGUUUCTT against Brap, the z-score was -0.655 (inactive).

Take GGACAGAUCUUUGAAGCAGTT against Vps18: the z-score was -1.7 (inactive).

On to CCAUUGAUAUUAAAUCGCUTT against Pik3cg, for which the z-score was -0.244 (inactive).

On to GGUUGUAUGUUGUGUGUUUTT against Cyrib, for which the z-score is 2.36 (active).

Take GGAUAAGAUAAUGUCUGUGTT against Olfr716: the z-score is -1.73 (inactive).

For CGACCUACUCUACAGCAAATT against Brinp3, the z-score is 2.6 (active).

Take GGAAGAAUUCUCAAAGAAUTT against Scyl3: the z-score was -0.343 (inactive).

For the sequence GGUGAAUGAGGACUCUGGGTT against Dcps, the z-score is -1.07 (inactive).

As to GGGCUAAAGCCUUCAACACTT against Olfr923, the z-score was 0.315 (inactive).

Consider AGGACUAGGGAUCCUAAUUTT against Ubl5, for which the z-score is -0.74 (inactive).

In the case of GGAAGGAUUCUGGAAACAGTT against 2210409E12Rik, the z-score is -2.1 (active).

In the case of CCUGUUUCGUAGAUUGUUUTT against Eftud2, the z-score is -0.35 (inactive).

For the sequence GCCUAUCUGUGACUGACCUTT against LOC433501, the z-score was -0.171 (inactive).

Consider CCACGCUACCUUCAAGAGATT against Clec14a, for which the z-score was 0.946 (inactive).

CGAGGAGAAUUUGUAAUGATT against Etfrf1: the z-score is -0.554 (inactive).

Regarding GGCAUGAGCGAGUUAAACCTT against Usp53, the z-score was 1.65 (inactive).

GGAUCAAAAACACAUACUUTT against Adgre4: the z-score is 2.37 (active).

As to GGACCAGCUGGACAAAAGATT against Zbtb18, the z-score is 0.131 (inactive).

Consider GGAAAUCAGAGAAUACUUCTT against Mfsd14b, for which the z-score was 2.04 (active).

With GGGCAAGUUUUUUUUUCUUTT against Sf3a2, the z-score was 0.586 (inactive).

As to GCUAGAGUACAGCAAGCUGTT against Aifm3, the z-score was 1.21 (inactive).

GCCCUGUGCUUGGCAACAUTT against Ssbp3: the z-score is -2.36 (active).

Consider GCCAGGUGGAACCAAGUAUTT against Zcchc17, for which the z-score was -1.67 (inactive).

For the sequence GGUCUUCGACACCAUUAACTT against Wipi2, the z-score is 0.947 (inactive).

Turning to GGAAGCGGGAGAUAGAGGATT against Xpo6, the z-score was -0.108 (inactive).

Regarding GGCAUCUUUCAUAAAACCGTT against Atad3aos, the z-score was -0.622 (inactive).

As for GGUCUGGAAUGGAGAACAGTT against Suox, the z-score was 2.73 (active).

Take CGGAAAAAUGGAAGUAUAGTT against Mrtfb: the z-score was -0.687 (inactive).

As to CCCUCUUGAAAUUAGUGUGTT against Dusp14, the z-score is 0.405 (inactive).

For GGAUUUGUCAAUGCAAUAATT against Olfr1012, the z-score is -2.68 (active).

For the sequence CCGGCUAAAUCACCGUGCUTT against Clpb, the z-score was -0.647 (inactive).

For GCAAGAAGUAAUCAACUUUTT against Cnot9, the z-score was -0.997 (inactive).

For GGUGUUAGCUUCUCAAAAUTT against Cltrn, the z-score is 0.497 (inactive).

Take GGAAAGAUCAUGGACAAGUTT against Dtna: the z-score is 2.06 (active).

Regarding CGCAGAUGAUUAAGUUGGUTT against Olfr1000, the z-score is 0.961 (inactive).

For the sequence GGAAGACACAUUUUUCCAUTT against Serpinb9e, the z-score is 0.733 (inactive).

Turning to GCAGACCAGACAGUAUUACTT against Zeb1, the z-score was 1.22 (inactive).

As for GGAAUUCUUUCCAAACUGGTT against Steap1, the z-score was -0.0141 (inactive).

For the sequence GGACUACAUCAACCUGGAUTT against Mlf2, the z-score is 0.25 (inactive).

Take CCAGGCAGCUAAACUGUGUTT against Tex11: the z-score is -0.11 (inactive).

GGUGUCUACUCUGAGUUGCTT against Pan2: the z-score is 1.94 (inactive).

GGCCUUGAAAUCGUUUUUUTT against Tceal8: the z-score is 0.534 (inactive).

Take GGUAAUUUAAUGACACAUGTT against A130079P16Rik: the z-score is 2.35 (active).

“GGAAAAUCAAGACCUAUGGTT against Obox6”: the z-score is -1.37 (inactive).

For the sequence GGACAUACAAAUCUUCAUUTT against Mta2, the z-score is 0.886 (inactive).

As to CCCUUAGGGAGUGCUGUGATT against Gc, the z-score is -1.85 (inactive).

As for GGAAAUGACCUACGAAGAATT against Pfkfb4, the z-score was -1.26 (inactive).

As to GGUGUUCAGGAGAUGAUGCTT against Cdt1, the z-score was 0.0123 (inactive).

“GGAGAGAAGAUCAUUUCAATT against Ncam2”: the z-score was 2.38 (active).

Turning to GGAACGAAGUCUGAAACACTT against A730018C14Rik, the z-score was -1.89 (inactive).

Regarding GGAGAAUGAGAUCAACCUGTT against Pah, the z-score is 0.618 (inactive).
